# Reference: PubChem BioAssay (Tox21)
# Several values for one entry are separate records, joined by “and”; a condition that tells them apart may be missing. Equal entries are not always repeated. Activity calls are given as the source filed them. Where a call stands in place of a potency, no number is given. Unless noted, calls come from the whole dose curve; as a rule, active = well fitted curve in the direction sought with a large enough effect in the repeat runs; inconclusive = weak or mixed curves; inactive = no such curve, though single readings can be large; an effect the other way counts as inactive or inconclusive.
# Assays:
# [1] = qHTS assay to identify small molecule antagonists of the thyroid receptor (TR) signaling pathway - cell viability counter screen (AID 743064); note: nearly all actives have a fitted effect of over 50% in size; note: potency is the fitted concentration of half-maximal effect
# Procedure, shortened: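 Viability of T3-stimulated (1 nM final) GH3.TRE-Luc cells is measured by CellTiter-Fluor fluorescence after 23.5 h compound exposure at 37 °C plus 30 min reagent incubation.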
# [2] = qHTS assay to identify small molecule antagonists of the thyroid receptor (TR) signaling pathway (AID 743065); note: nearly all actives have a fitted effect of over 55% in size; note: potency is the fitted concentration of half-maximal effect
# Procedure, shortened: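 GH3.TRE-Luc rat pituitary cells (two TREs driving luciferase) were dosed with compound, then stimulated with 1 nM T3 (final) for 23.5 h at 37 C. ONE-Glo luminescence was the read-out, with CellTiter-Fluor fluorescence as the cytotoxicity counter-screen.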
# [3] = tested on: thyroid hormone receptor (rat, GH3 cells); assay: qHTS assay to identify small molecule agonists of the thyroid receptor (TR) signaling pathway (AID 743066; calls by dose curve)
# [4] = molecular target: Estrogen receptor (Homo sapiens) (UniProt P03372); assay: qHTS assay to identify small molecule agonists of the estrogen receptor alpha (ER-alpha) signaling pathway (AID 743075; calls by dose curve;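 note: HEK293 GripTite cells with ER-alpha and UAS-driven beta-lactamase reporter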; note: potency is the fitted concentration of half-maximal effect)
# Sequence of Estrogen receptor (Homo sapiens) (P03372 whole entry, looked up): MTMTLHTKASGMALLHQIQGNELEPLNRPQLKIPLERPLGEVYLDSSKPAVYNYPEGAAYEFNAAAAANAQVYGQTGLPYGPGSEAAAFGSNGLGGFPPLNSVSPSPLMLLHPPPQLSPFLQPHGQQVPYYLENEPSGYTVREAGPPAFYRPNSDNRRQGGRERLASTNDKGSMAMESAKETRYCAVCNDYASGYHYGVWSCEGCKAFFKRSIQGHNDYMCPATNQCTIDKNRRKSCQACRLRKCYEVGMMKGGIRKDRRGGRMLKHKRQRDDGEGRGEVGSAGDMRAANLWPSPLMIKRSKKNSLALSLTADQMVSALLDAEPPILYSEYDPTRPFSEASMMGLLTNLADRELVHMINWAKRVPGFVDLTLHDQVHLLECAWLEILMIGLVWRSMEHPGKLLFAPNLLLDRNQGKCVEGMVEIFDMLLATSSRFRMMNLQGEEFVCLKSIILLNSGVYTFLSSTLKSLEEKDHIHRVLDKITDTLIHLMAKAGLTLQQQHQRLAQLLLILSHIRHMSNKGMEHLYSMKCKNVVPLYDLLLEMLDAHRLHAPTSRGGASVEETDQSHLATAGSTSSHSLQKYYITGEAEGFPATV
# [5] = molecular target: Estrogen receptor (Homo sapiens) (UniProt P03372); assay: qHTS assay to identify small molecule agonists of the estrogen receptor alpha (ER-alpha) signaling pathway using the BG1 cell line (AID 743079); settings: BG1Luc4E2 cells, ERE-luciferase agonist, 22 h; activation: at 70.3 µM (top of the series); note: nearly all actives have a fitted effect of over 20% in size; note: potency is the fitted concentration of half-maximal effect
# [6] = molecular target: Estrogen receptor (Homo sapiens) (UniProt P03372); assay: qHTS assay to identify small molecule antagonists of the estrogen receptor alpha (ER-alpha) signaling pathway (AID 743069; active = well fitted curve in the direction sought with a large enough effect in the signal ratio in the repeat runs, not every such curve was filed as active; inconclusive = weak or mixed curves, or effect the other way; inactive = no such curve, though single readings can be large or run the other way; the % refers to the signal ratio; note: potency is the fitted concentration of half-maximal effect)
# Procedure, shortened: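 Beta-lactamase FRET fluorescence is read after 2 hr at room temperature with LiveBLAzer B/G substrate. Before that, ER-alpha-bla HEK293 cells sit 4 hr after plating, then receive compound plus 17beta-estradiol and incubate 18 hr at 37C.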
# [7] = qHTS assay to identify small molecule antagonists of the estrogen receptor alpha (ER-alpha) signaling pathway - cell viability counter screen (AID 743074; calls by dose curve;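 note: HEK293 cells carrying ER-alpha-UAS-bla reporter stimulated with 17beta-estradiol; nearly all actives have a fitted effect of over 45% in size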; note: potency is the fitted concentration of half-maximal effect)
# [8] = qHTS assay to identify small molecule antagonists of the estrogen receptor alpha (ER-alpha) signaling pathway using the BG1 cell line (AID 743080; calls by dose curve;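 note: BG1 cells stimulated with 17beta-estradiol alongside compound; nearly all actives have a fitted effect of over 25% in size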; note: potency is the fitted concentration of half-maximal effect)
# Procedure, shortened: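 BG1-Luc-4E2 cells (endogenous full-length ER-alpha, stable 4×ERE-luciferase) were starved 5 days in phenol-red-free medium with 10% charcoal-stripped FBS, plated 24 h, then given compound plus 17beta-estradiol for 21.5 h at 37 C; ONE-Glo luminescence read after 30 min.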
# [9] = qHTS assay to identify small molecule antagonists of the estrogen receptor alpha (ER-alpha) signaling pathway using the BG1 cell line - cell viability counter screen (AID 743081);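 note: compound given together with 17beta-estradiol as the ER stimulus; nearly all actives have a fitted effect of over 45% in size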; note: potency is the fitted concentration of half-maximal effect
# Aromatase (Homo sapiens) = Aromatase (Homo sapiens) (UniProt P11511); assay: qHTS assay to identify aromatase inhibitors (AID 743083); note: nearly all actives have a fitted effect of over 55% in size; note: potency is the fitted concentration of half-maximal effect
# Sequence of Aromatase (Homo sapiens) (P11511 whole entry, looked up): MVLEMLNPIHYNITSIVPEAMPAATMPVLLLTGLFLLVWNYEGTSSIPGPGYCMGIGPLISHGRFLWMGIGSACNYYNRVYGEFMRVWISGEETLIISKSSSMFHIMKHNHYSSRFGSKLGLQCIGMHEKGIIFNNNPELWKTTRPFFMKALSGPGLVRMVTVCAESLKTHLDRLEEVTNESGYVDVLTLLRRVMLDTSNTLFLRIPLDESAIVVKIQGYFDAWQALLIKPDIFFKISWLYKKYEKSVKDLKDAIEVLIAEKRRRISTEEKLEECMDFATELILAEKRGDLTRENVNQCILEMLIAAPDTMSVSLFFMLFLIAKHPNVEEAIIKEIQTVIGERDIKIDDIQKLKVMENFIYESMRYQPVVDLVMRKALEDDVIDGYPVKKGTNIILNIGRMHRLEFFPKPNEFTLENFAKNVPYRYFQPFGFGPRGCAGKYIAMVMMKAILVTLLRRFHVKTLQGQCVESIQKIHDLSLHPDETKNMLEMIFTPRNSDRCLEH
Structure (SMILES),Potency [1],Potency [2],Potency [3],Potency [4],Potency [5],Potency [6],Potency [7],Potency [8],Potency [9],Potency (Aromatase (Homo sapiens))
C=C1C(=C/C=C2\CCC[C@]3(C)[C@@H]([C@H](C)/C=C/[C@H](C)C(C)C)CC[C@@H]23)C[C@@H](O)C[C@@H]1O,29.8 µM (active),29.8 µM (active),inactive,inactive,inactive,–,–,–,–,–
CC1=C(/C=C/C(C)=C/C=C/C(C)=C/C(=O)Oc2c(C)c(C)c3c(c2C)CC[C@@](C)(CCC[C@H](C)CCC[C@H](C)CCCC(C)C)O3)C(C)(C)CCC1,inactive,inactive,–,inactive,inactive,inactive,inactive,7.5 µM (active),inactive,–
C=C1/C(=C\C=C2/CCC[C@]3(C)[C@@H]([C@H](C)OCCC(C)(C)O)CC[C@@H]23)C[C@@H](O)C[C@@H]1O,inactive,37.6 µM (active),inactive,–,–,–,inactive,–,–,inactive
CCN(CC)CCOCCOC(=O)C(CC)(CC)c1ccccc1,26.6 µM (active),23.7 µM (active),inactive,–,–,–,inactive,–,–,inactive
Cc1cccc(C)c1NC(=O)NC1=CCCN1C,inactive,inactive,inactive,–,–,–,–,–,inactive,inactive
C#C[C@]1(OC(C)=O)CC[C@H]2[C@@H]3CCC4=CC(=O)CC[C@@H]4[C@H]3CC[C@@]21C,inactive,9.44 µM (active),inactive,–,–,–,–,–,inactive,–
Clc1cc(Cl)c(OCC#CI)cc1Cl,7.5 µM (active),6.68 µM (active),–,inactive,–,inactive,inactive,33.5 µM (active),inactive,16.8 µM (active)
COc1ccccc1N1CCN(CCCC(=O)c2ccc(F)cc2)CC1,inactive,inactive,inactive,–,–,–,inactive,–,–,inactive
COC(=O)C1=C(C)NC(C)=C(C(=O)O[C@H]2CCN(Cc3ccccc3)C2)[C@H]1c1cccc([N+](=O)[O-])c1,13.3 µM (active),18.8 µM (active),–,inactive,inactive,26.8 µM [inhibitor] (active),inactive,inactive,–,inactive
CO[C@H]1C[C@@H]2CC[C@@H](C)[C@@](O)(O2)C(=O)C(=O)N2CCCC[C@H]2C(=O)O[C@H]([C@H](C)C[C@@H]2CC[C@@H](OCCO)[C@H](OC)C2)CC(=O)[C@H](C)/C=C(\C)[C@@H](O)[C@@H](OC)C(=O)[C@H](C)C[C@H](C)/C=C/C=C/C=C/1C,3.76 µM (active),0.0027 µM (active),inactive,–,inactive,–,–,0.0047 µM (active),21.1 µM (active),–
C=C1CC[C@@H]2[C@](C)(CO)[C@H](O)CC[C@@]2(C)[C@@H]1C/C=C1/C(=O)OC[C@H]1O,21.1 µM (active),23.7 µM (active),–,inactive,inactive,inactive,inactive,–,inactive,inactive
CC(CN1c2ccccc2Sc2ccc(S(=O)(=O)N(C)C)cc21)N(C)C (centres undefined),11.9 µM (active),13.3 µM (active),–,inactive,inactive,inactive,inactive,inactive,inactive,–
CN1CCCC(CN2c3ccccc3Sc3ccccc32)C1 (centres undefined),11.9 µM (active),11.9 µM (active),–,inactive,inactive,19 µM [inhibitor] (active),inactive,inactive,inactive,–
COC(=O)[C@H]1[C@H]2C[C@@H]3c4[nH]c5ccccc5c4CCN3C[C@H]2C[C@@H](OC(=O)c2cc(OC)c(OC)c(OC)c2)[C@@H]1OC,26.6 µM (active),2.11 µM (active) and 21.1 µM (active),–,inactive,inactive,2.39 µM [inconclusive] (active),inactive,6.68 µM (active),inactive,5.96 µM (active) and 29.8 µM (active)
C[C@H]1[C@@H](OC(=O)CCC(=O)O)O[C@@H]2OC3(C)CC[C@H]4[C@H](C)CC[C@@H]1[C@@]24OO3,2.98 µM (active),1.06 µM (active),–,inactive,inactive,7.56 µM [inconclusive] (active),inactive,inactive,–,–
c1ccc2c(c1)Sc1ccccc1N2CCN1CCCC1,11.9 µM (active),29.8 µM (active),inactive,–,–,–,inactive,–,–,inactive
CO[C@H]1C=CO[C@@]2(C)Oc3c(C)c(O)c4c(O)c(c5c(nc6cc(C)ccn65)c4c3C2=O)NC(=O)/C(C)=C\C=C[C@H](C)[C@H](O)[C@@H](C)[C@@H](O)[C@@H](C)[C@H](OC(C)=O)[C@@H]1C,inactive,inactive,inactive,–,–,–,–,–,inactive,–
OC[C@H]1OC([S-])[C@H](O)[C@@H](O)[C@@H]1O.[Au+] (some centres undefined),10.6 µM (active),7.5 µM (active),–,inactive,inactive,inactive,inactive,inactive,inactive,inactive
CCCCCC(O)/C=C/C=O (centres undefined),inactive,inactive,inactive,–,–,–,–,–,inactive,inactive
NNc1nnc(Cc2ccncc2)c2ccccc12,inactive,4.73 µM (active),inactive,–,–,–,inactive,–,–,13.3 µM (active)

Structure (SMILES),Potency [1],Potency [2],Potency [3],Potency [4],Potency [5],Potency [6],Potency [7],Potency [8],Potency [9],Potency (Aromatase (Homo sapiens))
C/C1=C2N=C(/C=C3N=C(/C(C)=C4\[N-]C(C(CC(N)=O)C4(C)CCC(=O)NCC(C)OP(=O)([O-])OC4C(CO)OC(n5cnc6cc(C)c(C)cc65)C4O)C4(C)N=C1C(CCC(N)=O)C4(C)CC(N)=O)C(CCC(N)=O)C\3(C)C)C(CCC(N)=O)C/2(C)CC(N)=O.[CH3-].[Co+3] (centres undefined),29.8 µM (active),11.9 µM (active),inactive,–,–,–,–,–,–,13.3 µM (active)
S=C1SCN(Cc2ccccc2)CN1Cc1ccccc1,18.8 µM (active),18.8 µM (active),–,inactive,26.6 µM (active),inactive,inactive,–,inactive,inactive
CCOC(=O)C1=C[C@@H](OC(CC)CC)[C@H](NC(C)=O)[C@@H](N)C1,inactive,inactive,inactive,–,–,–,inactive,–,–,inactive
CCC(c1ccccc1)c1noc(CCN(CC)CC)n1 (centres undefined),inactive,inactive,inactive,–,–,–,–,–,inactive,inactive
CC(=O)[C@]1(O)Cc2c(O)c3c(c(O)c2[C@@H](O[C@H]2C[C@H](N)[C@H](O)[C@H](C)O2)C1)C(=O)c1c(O)cccc1C3=O,150 nM (active) and 188 nM (active),0.119 µM (active),–,3.38 µM [inconclusive] (active) and 6.01 µM [inconclusive] (active),–,10.7 µM [inconclusive] (active),inactive,–,18.8 µM (active) and 23.7 µM (active),3.35 µM (active)
O=C(O)C1CCCN1 (centres undefined),inactive,inactive,inactive,–,–,–,–,–,inactive,inactive
CCN(CC)CCCC(C)Nc1cc(/C=C/c2ccccc2Cl)nc2cc(Cl)ccc12 (centres undefined),26.6 µM (active),29.8 µM (active),–,inactive,inactive,inactive,inactive,inactive,–,–
CC(=O)O[C@H]1CC[C@@]2(C)C(=CC[C@H]3[C@@H]4CC[C@H](C(C)=O)[C@@]4(C)CC[C@@H]32)C1,inactive,inactive,inactive,16.9 µM [inconclusive] (active),–,–,–,inactive,inactive,inactive
CCCCCCCCCCCCCCCC(=O)OCCC1CCN(CCCN2c3ccccc3Sc3ccc(S(=O)(=O)N(C)C)cc32)CC1,inactive,inactive,inactive,–,–,–,inactive,–,–,inactive
CCN(CC)CCC(=O)N1c2ccccc2Sc2ccc(C(F)(F)F)cc21,13.3 µM (active),26.6 µM (active),–,inactive,–,inactive,inactive,inactive,inactive,inactive
Cc1cc(O)c2c(c1)O[C@@]1(C)CC[C@H]3C(C)(C)CCCC34CO[C@@H]2[C@H]41 (some centres undefined),18.8 µM (active),13.3 µM (active),–,inactive,–,inactive,inactive,26.6 µM (active),inactive,26.6 µM (active)
CC(C(=O)O)c1ccc(C2CCCCC2)c2ccccc12 (centres undefined),inactive,–,inactive,inactive,inactive,inactive,inactive,inactive,inactive,–
C=C1CC[C@H](O)CC1=C/C=C1\CCC[C@]2(C)[C@@H]([C@H](C)CC[C@@H](O)C(C)(C)O)CC[C@@H]12,26.6 µM (active),16.8 µM (active),–,inactive,–,21.3 µM [inconclusive] (active),–,–,inactive,inactive
CCN(CC)CCOc1ccc(-c2nc3cc(Cl)ccc3s2)cc1,8.41 µM (active),6.68 µM (active),–,inactive,–,–,inactive,–,inactive,inactive
C/C=C1\NC(=O)[C@H]2CSSCC/C=C/[C@H](CC(=O)N[C@H](C(C)C)C(=O)N2)OC(=O)C(C(C)C)NC1=O (some centres undefined),0.0119 µM (active),0.0168 µM (active),–,15.1 µM [inconclusive] (active),–,–,6.74 µM (active),0.0531 µM (active),–,0.0094 µM (active)
COc1ccc(C2NC(=S)N3C(c4ccc(OC)c(OC)c4)NC(=S)N23)cc1OC (centres undefined),0.188 µM (active),0.0841 µM (active),–,inactive,inactive,–,inactive,–,inactive,0.168 µM (active)
CN1CCN(CCCN2c3ccccc3Sc3ccccc32)CC1,13.3 µM (active),23.7 µM (active),–,inactive,inactive,–,inactive,inactive,–,–
O=[N+]([O-])c1c(Cl)cccc1-c1c[nH]cc1Cl,29.8 µM (active),26.6 µM (active),–,4.77 µM [inconclusive] (active),–,–,–,–,–,–
CCCC1([C@H](O)C/C=C/[C@H]2[C@H](O)CC(=O)[C@@H]2CCCCCCC(=O)OC)CCC1,29.8 µM (active),26.6 µM (active),–,–,inactive,–,inactive,inactive,inactive,–
